The source made the active and inactive calls.
How the values were obtained:
[1] = E. coli DRC41 culture turbidity changes, primary screen, E. coli filamentation inducer project, strain DRC41, OD650, 48 h (AID 1152);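 note: E. coli MC1000 strain DRC41 lacking acrAB efflux pump and sulA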; settings: E. coli DRC41 (acrAB sulA), higher = more signal, called active from +8 up or from −8 down
[2] = small-molecule binders of probe aLefty1, primary screen, biochemical, small-molecule microarray, 635/667 nm fluorescence (AID 1153); settings: higher = more signal;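 note: score merges spot fluorescence with signal-to-noise ratio from the scanned slide images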
[3] = PSAC antagonists in infected red cells, primary screen, cell-based, P. falciparum Indochina, OD700, 1 h (AID 1154); settings: P. falciparum Indochina infected RBC osmotic lysis, higher = more signal, called active from +8 up or from −8 down
[4] = PSAC antagonists in infected red cells, primary screen, cell-based, P. falciparum Indochina, OD700, 2 h (AID 1155);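 note: lysis reports solute entry through the parasite surface anion channel PSAC; channel blockers reduce lysis of infected cells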; settings: P. falciparum Indochina infected erythrocytes, osmotic lysis OD700; higher = more signal, called active from +8 up or from −8 down
[5] = osmotic lysis modulators in infected erythrocytes, primary screen, PSAC antagonist project, cell-based, P. falciparum Indochina, OD700, 3 h (AID 1156); settings: higher = more signal, called active from +8 up or from −8 down
[6] = PSAC antagonists in infected red cells, primary screen, cell-based, P. falciparum Indochina, OD700, 18 h (AID 1157); settings: P. falciparum Indochina infected erythrocytes, osmotic lysis OD700, 18 h; higher = more signal, called active from +8 up or from −8 down
[7] = modulators of S6 phosphorylation in cells, primary screen, cell-based, A549, cytoblot, luminescence, serum-stimulated (AID 1158); settings: A549 phospho-S6 cytoblot, 5 h, higher = more signal;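 note: serum-stimulated A549 lung adenocarcinoma cells; signal is phosphorylated S6 detected by cytoblot immunostaining with HRP secondary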
[8] = target: NADPH oxidase 2 (Homo sapiens) (UniProt P04839); assay: NOX2-dependent H2O2 signal modulators, primary screen, NOX inhibitor project, cell-based, HEK293-NOX2, PMA-stimulated, Amplex Red fluorescence (AID 1159); settings: 45 min, higher = more signal, called active from +8 up or from −8 down; note: test concentration not given here
[9] = target: NADPH oxidase 4 (Homo sapiens) (UniProt Q9NPH5); assay: NOX4-dependent H2O2 signal modulators, primary screen, NOX inhibitor project, cell-based, HEK293-NOX4, tetracycline-induced, Amplex Red fluorescence (AID 1160); settings: 45 min, higher = more signal, called active from +8 up or from −8 down
[10] = target: NADPH oxidase 5 (Homo sapiens) (UniProt Q96PH1); assay: NOX5-dependent H2O2 signal modulators, primary screen, NOX inhibitor project, cell-based, HEK293-NOX5, Amplex Red fluorescence (AID 1161); settings: HEK293-NOX5, ionomycin, 45 min, higher = more signal
[11] = A549 cell viability effects, profiling panel, calcein-AM fluorescence, 48 h, basal (AID 1162); settings: higher = more signal; note: test concentration not given here
[12] = adipocyte viability effects, profiling panel, cell-based, 3T3-L1 adipocytes, calcein-AM fluorescence, 48 h, basal (AID 1163); settings: 3T3-L1 adipocytes viability, higher = more signal; note: test concentration not given here
[13] = HepG2 cell viability effects, profiling panel, calcein-AM fluorescence, 48 h, basal (AID 1164); settings: higher = more signal; note: test concentration not given here
[14] = MM1S cell viability effects, profiling panel, calcein-AM fluorescence, 48 h, basal (AID 1165); settings: higher = more signal;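 note: viability of MM1S multiple myeloma cells under basal unstimulated conditions; test concentration not given here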
[15] = basal RPMI8226 viability, no added stimulus, profiling panel, cell-based, calcein-AM fluorescence, 48 h, PK04 Diversity Set (AID 1166); settings: RPMI8226 myeloma viability, higher = more signal;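 note: cells grown under basal conditions without added stimulus; test concentration not given here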
[16] = basal HepG2 mitochondrial membrane potential changes, profiling panel, cell-based, JC-1 fluorescence, 24 h, 100 nL compound (AID 1167); settings: higher = more signal; note: test concentration not given here
[17] = basal 3T3-L1 adipocyte mitochondrial potential changes, profiling panel, cell-based, JC-1 fluorescence, 3T3-L1 adipocytes, 24 h, 100 nL compound (AID 1168); settings: JC-1 mitochondrial fluorescence, higher = more signal, called active from +8 up or from −8 down; note: test concentration not given here
[18] = basal RPMI8226 mitochondrial membrane potential changes, profiling panel, cell-based, JC-1 fluorescence, 24 h, 100 nL compound (AID 1169); settings: RPMI8226 myeloma, JC-1 mitochondrial potential fluorescence, higher = more signal; note: test concentration not given here
[19] = basal MM1S mitochondrial membrane potential changes, profiling panel, cell-based, JC-1 fluorescence, 24 h, 100 nL compound (AID 1170); settings: higher = more signal; note: test concentration not given here
[20] = A549 lung cancer cell viability effects, profiling panel, resazurin fluorescence, 24 h, PK04 Diversity Set (AID 1171); settings: higher = more signal, called active from +8 up or from −8 down; note: test concentration not given here

Sequence of NADPH oxidase 4 (Homo sapiens) (Q9NPH5 whole entry, looked up): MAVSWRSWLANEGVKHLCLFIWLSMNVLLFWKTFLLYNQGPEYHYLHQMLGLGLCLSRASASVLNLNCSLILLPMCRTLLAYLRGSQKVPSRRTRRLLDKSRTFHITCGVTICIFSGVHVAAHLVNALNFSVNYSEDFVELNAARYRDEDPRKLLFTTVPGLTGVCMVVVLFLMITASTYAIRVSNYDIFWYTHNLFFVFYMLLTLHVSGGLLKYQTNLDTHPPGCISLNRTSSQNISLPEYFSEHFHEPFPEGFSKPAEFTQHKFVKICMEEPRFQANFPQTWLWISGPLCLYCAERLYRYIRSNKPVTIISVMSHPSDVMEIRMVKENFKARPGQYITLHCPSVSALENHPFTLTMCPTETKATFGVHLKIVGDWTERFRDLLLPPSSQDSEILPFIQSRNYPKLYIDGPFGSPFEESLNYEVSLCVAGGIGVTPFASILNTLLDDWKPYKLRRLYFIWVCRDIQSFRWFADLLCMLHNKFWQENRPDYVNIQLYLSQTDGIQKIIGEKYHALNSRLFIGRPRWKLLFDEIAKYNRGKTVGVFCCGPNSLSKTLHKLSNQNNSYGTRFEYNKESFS
Sequence of NADPH oxidase 2 (Homo sapiens) (P04839 whole entry, looked up): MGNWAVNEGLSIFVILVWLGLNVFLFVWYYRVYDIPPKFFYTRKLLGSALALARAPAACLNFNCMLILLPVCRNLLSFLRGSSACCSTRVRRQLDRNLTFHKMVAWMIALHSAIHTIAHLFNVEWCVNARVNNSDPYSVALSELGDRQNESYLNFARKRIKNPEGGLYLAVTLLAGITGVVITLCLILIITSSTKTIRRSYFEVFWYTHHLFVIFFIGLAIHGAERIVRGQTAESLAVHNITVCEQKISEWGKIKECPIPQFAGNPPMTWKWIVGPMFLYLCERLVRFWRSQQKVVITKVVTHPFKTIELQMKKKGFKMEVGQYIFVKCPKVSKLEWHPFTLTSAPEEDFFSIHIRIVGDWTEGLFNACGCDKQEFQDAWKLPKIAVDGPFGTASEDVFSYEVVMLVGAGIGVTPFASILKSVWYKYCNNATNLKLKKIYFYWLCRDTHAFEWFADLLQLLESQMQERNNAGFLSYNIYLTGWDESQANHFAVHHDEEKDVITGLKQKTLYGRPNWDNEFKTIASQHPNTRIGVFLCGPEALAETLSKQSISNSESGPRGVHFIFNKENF
Sequence of NADPH oxidase 5 (Homo sapiens) (Q96PH1 whole entry, looked up): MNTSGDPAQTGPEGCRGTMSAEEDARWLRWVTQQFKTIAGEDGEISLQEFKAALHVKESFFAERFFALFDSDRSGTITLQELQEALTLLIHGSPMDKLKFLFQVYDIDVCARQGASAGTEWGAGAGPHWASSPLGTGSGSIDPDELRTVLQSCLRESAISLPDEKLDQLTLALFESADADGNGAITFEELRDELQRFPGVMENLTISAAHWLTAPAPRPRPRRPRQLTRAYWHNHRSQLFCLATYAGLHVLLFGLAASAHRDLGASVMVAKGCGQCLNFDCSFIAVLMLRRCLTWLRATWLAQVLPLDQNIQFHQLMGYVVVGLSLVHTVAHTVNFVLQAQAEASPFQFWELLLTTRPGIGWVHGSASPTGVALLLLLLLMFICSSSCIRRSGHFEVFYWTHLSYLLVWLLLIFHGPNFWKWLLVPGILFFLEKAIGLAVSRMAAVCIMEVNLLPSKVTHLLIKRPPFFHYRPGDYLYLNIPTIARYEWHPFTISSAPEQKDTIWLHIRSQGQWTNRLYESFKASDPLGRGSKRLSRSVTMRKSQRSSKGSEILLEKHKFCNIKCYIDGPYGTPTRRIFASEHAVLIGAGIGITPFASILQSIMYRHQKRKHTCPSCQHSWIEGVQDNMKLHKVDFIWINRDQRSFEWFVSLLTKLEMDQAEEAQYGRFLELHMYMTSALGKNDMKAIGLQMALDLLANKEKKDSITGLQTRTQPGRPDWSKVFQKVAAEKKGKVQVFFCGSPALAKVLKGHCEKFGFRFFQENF

Structure (SMILES)	z-score [1]	composite z-score [2]	z-score [3]	z-score [4]	z-score [5]	z-score [6]	z-score [7]	z-score [8]	z-score [9]	z-score [10]	z-score [11]	z-score [12]	z-score [13]	z-score [14]	z-score [15]	z-score [16]	z-score [17]	z-score [18]	z-score [19]	z-score [20]
C[N+](C)(C)CCCCNC(=O)[C@H]1C[C@H]2C(=O)N[C@@H](Cc3ccccc3)C(=O)N2[C@H]1c1ccc(O)cc1	0.274 (inactive)	-0.142	0.891 (inactive)	0.0222 (inactive)	-0.271 (inactive)	0.228 (inactive)	0.149	-2.12 (inactive)	-1.27 (inactive)	-2.42	-0.111	-0.649	0.0005	0.27	-0.546	0.169	-0.333 (inactive)	-0.831	-1.13	-0.486 (inactive)
COc1cc2c(cc1OC)CN(C(=O)[C@H]1[C@@H]3C(=O)O[C@@H](c4ccccc4)[C@@H](c4ccccc4)N3[C@@H](c3ccc(O)cc3)[C@]13C(=O)Nc1ccc(C#CC4=CCCCC4)cc13)CC2	1.21 (inactive)	0.35	0.924 (inactive)	0.445 (inactive)	0.79 (inactive)	0.736 (inactive)	-0.226	0.685 (inactive)	0.513 (inactive)	1.88	-0.59	0.474	0.679	-0.35	-2.23	-0.259	2.83 (inactive)	-0.243	-0.101	-0.435 (inactive)
O=C1NC(=O)C2C1C=CC(C(O)c1ccccc1)N2Nc1ccc(Cl)cc1Cl (stereo not given)	-1.87 (inactive)	0.93	5.08 (inactive)	-0.32 (inactive)	-3.3 (inactive)	-1.8 (inactive)	0.726	-0.169 (inactive)	-4.94 (inactive)	-2.51	0.0862	-0.0715	-1.48	-3.55	-3.28	-3.07	-0.544 (inactive)	-1.09	-1.59	-1.92 (inactive)
CC1(C)[C@@H]2CC(C(O)C3C=CC4C(=O)N(c5ccccc5)C(=O)C4N3Nc3ccccc3)=C[C@H]1C2 (stereo not given in full)	-1.16 (inactive)	-0.012	4.78 (inactive)	0.741 (inactive)	-0.343 (inactive)	1.29 (inactive)	-1.04	-1.47 (inactive)	-2.94 (inactive)	-3.08	-1.66	-1.16	-1.16	-0.528	-0.209	-1.79	-1.46 (inactive)	0.263	-0.527	-0.158 (inactive)
O=C1c2ccccc2[C@](Cc2ccccc2I)(C(=O)NC2CC2)[C@H](c2ccc(CO)cc2)N1C1CCCCC1	0.0304 (inactive)	0.166	22.5 (active)	5.2 (inactive)	3.82 (inactive)	1.36 (inactive)	-0.471	0.478 (inactive)	1.06 (inactive)	2.45	0.818	0.835	0.677	-1.02	-1.98	2.11	0.252 (inactive)	-0.482	-0.299	0.91 (inactive)
COc1ccc([Si](C)(C)[C@@H]2[C@@H](CCO)O[C@]3(C(=O)N(Cc4ccc(N5C(=O)COc6ccccc65)cc4)c4ccccc43)[C@H]2C)cc1	-0.163 (inactive)	0.165	3.9 (inactive)	3.84 (inactive)	0.746 (inactive)	2.39 (inactive)	0.866	0.506 (inactive)	1.46 (inactive)	1.38	-1.54	-0.0973	-3.87	-2.41	-3.72	-0.917	-0.189 (inactive)	-0.923	-1.53	-2.38 (inactive)
NC(=O)[C@@H]1[C@H]2C(=O)O[C@H](c3ccccc3)[C@H](c3ccccc3)N2[C@H](c2ccc(O)cc2)[C@@]12C(=O)Nc1ccc(C#CC3(O)CCCCCC3)cc12	-0.723 (inactive)	-0.0544	2.28 (inactive)	0.912 (inactive)	0.904 (inactive)	0.812 (inactive)	-0.231	0.834 (inactive)	-0.258 (inactive)	-0.125	0.735	-0.0487	0.338	-1.44	-0.482	-0.717	-0.928 (inactive)	-0.566	-0.0259	0.399 (inactive)
CCCCC(=C=CC[C@@H](O)c1ccccc1OCCO)CCO	0.086 (inactive)	0.0752	9.77 (active)	0.899 (inactive)	0.631 (inactive)	0.576 (inactive)	0.289	-0.0172 (inactive)	-0.742 (inactive)	-1.71	0.499	0.337	0.595	-0.0292	0.181	0.251	-0.321 (inactive)	0.11	0.502	0.245 (inactive)

Source: PubChem BioAssay
